# LASV entry inh: Lassa virus entry inhibition; Lassa virus pseudotype entry inhibition, cell reporter; Potency, µM (top dose mostly 37.9 µM), without a hit: at the top dose activity change, negative = inhibition, most hits filed as inhibitors; 1.2% of 300,000 active; calls by dose curve; tested in HEK293 cells; further: potency means the concentration at half of the fitted maximal effect; nearly all actives have a fitted effect of over 50% in size
# HCMV antiviral: blocks human cytomegalovirus replication. HFF cells, HCMV-luciferase reporter, 72 h; active compounds read low. activity change, negative = inhibition, % at 57.5 µM. 4.5% of 410,000 active; in the data active means activity change below about -60%; inconclusive means no clear call, values can overlap the other calls; inactive means above about -39%
#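 Two compound doses tested in HFFs infected with HCMV-luciferase, MOI 1 PFU/cell, 72 h at 37C. Lysate luminescence read with OneGlo; data normalized against buffer-only and 10uM Salinomycin inhibitor controls.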
# Marburg entry inh: Marburg virus entry inhibition | Potency, µM (series often up to 37.8 µM), inactives show at the highest dose activity change, negative = inhibition, hits mostly inhibitors | AID 540276 | Marburg virus pseudotyped entry inhibition, cell reporter | 1.8% of 300,000 active; calls by dose curve; tested in HEK293 cells; further: potency means the concentration at half of the fitted maximal effect
# HCV inhibitor: blocks hepatitis C virus; Huh7.5.1 HCVcc-Cre infection, luciferase reporter, 44 h; Potency, µM (doses to about 41.8 µM), for the others: top-dose activity change, negative = inhibition, most hits filed as inhibitors; 3.4% of 340,000 active; active means well fitted inhibition curve with a large enough effect; inconclusive means small, poorly fitted or top-dose-only effect, or another doubt; inactive means no such curve, though single readings can be large or run the other way; further: potency means the concentration at half of the fitted maximal effect
#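 A cell-based infection assay in which seeded cells (1,000 per well) receive test compound after 4 h, are inoculated with HCVcc-Cre at approximately 0.5 moi, and are incubated 44 h before luminescence detection.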
# FMDV antiviral: foot and mouth disease virus antiviral activity; FMDV antiviral cell-based qHTS; Potency, µM (doses to about 57.9 µM), for the others: at the highest dose activity change, negative = inhibition, most hits filed as inhibitors; 1.2% of 410,000 active; calls by dose curve; tested in HEK293T cells; further: read-out not given here; potency means the concentration at half of the fitted maximal effect; nearly all actives have a fitted effect of over 45% in size
# The depositor's hits bear a star; ? = inconclusive; . = no result given; ! = not confirmed by another sample; [ ] = another dose, or the depositor's remark. The list is not random: actives were taken first. Their share in the collection is about 7.9%. On the % scale 0 is the no-effect control and ±100 the full control effect.
SMILES,LASV entry inh,HCMV antiviral,Marburg entry inh,HCV inhibitor,FMDV antiviral
CNC(=O)[C@@H]1C[C@@H](NCc2cccc(Oc3ccccc3)c2)CN1C(C)C,.,.,.,.,-13.4%
O=C(N/N=C/c1ccc(OC(=O)c2ccccc2)cc1)c1ccc(CN2CCOCC2)cc1,-20.7%,48.9,?,1.5%,?
Cc1ccc(OCCCCCN2CCOCC2)cc1,-4.2%,8.5,13.9%,15.2%,28.2%
O=C(Nc1ccncc1)c1cccc(S(=O)(=O)N2CCN(c3ccc(F)cc3)CC2)c1,?,-71.4*,?,?,20µM*
Oc1cccc(/C=C/c2ccc3cccc(O)c3n2)c1,?,45.2,?,?,-50.7%
OC1(c2cccnc2)CCN(Cc2ccc3c(c2)CN(Cc2ccsc2)CCO3)CC1,.,.,.,.,-11.2%
O=S(=O)(c1cc(O)ccc1O)c1cccc2c(S(=O)(=O)c3cc(O)ccc3O)cccc12,.,-21.7,.,10µM*,13.2%
CC(C)n1ncc2c(C(=O)Nc3ccc(S(N)(=O)=O)cc3)cc(C3CC3)nc21,.,46.5,.,-25.5%,?
COc1cccc(NC(=O)c2ccc(N3C(=O)C4CC=C(C)CC4C3=O)cc2)c1 (stereo not drawn),.,-63.8*,.,?,?
Cc1cc(C)n(-c2nc3ccccc3nc2N2CCN(C(=O)c3ccc(F)cc3)CC2)n1,?,-79.5*,2.1%,-0.6%,-2.6%
Oc1c(C(Nc2ccccn2)c2ccccc2F)ccc2cccnc12 (stereo not drawn),?,-95.4*,.,.,7.0%
COC(=O)c1c(Oc2ccc(C(C)=O)cc2)nnc(-c2ccccc2)c1-c1ccccc1,?,-13.9,6.31µM*,.,?
CC(C)NCC(O)COc1cccc2ccccc12 (stereo not drawn),-7.6%,30.9,0.794µM*!,-15.1%,-23.5%
CCOC(=O)C(=CNc1cc(Cl)c(-c2ccco2)c(Cl)c1)C(=O)OCC,.,8.6,.,12.6µM*,-25.5%
CN(C)/C=C/C(=O)c1ccc2noc(-c3ccccc3)c2c1,-13.9%[46.1 µM],-62.7*,5.2%[46.1 µM],?,-5.5%
COC(=O)CCS(=O)(=O)c1nc(-c2ccccc2)cc(C(F)(F)F)n1,23.1µM*,.,?,?,15.8µM*
CCCn1nnnc1NCc1ccc(SC)cc1,.,1.0,.,9.9%,0.0%
CCN(Cc1ccncc1)Cc1nc(CC2CC2)no1,?,-60.1*,1.1%[46.1 µM],15.4%,-17.3%
Cc1ccc(C)c(N2CCN(C(=O)c3cc4ccc5cccnc5c4[nH]3)CC2)c1,?,-7.8,.,.,-1.4%
CCC(=O)NC(NC(=S)Nc1cccc2cccnc12)C(Cl)(Cl)Cl (stereo not drawn),-2.5%,45.0,?,?,9.8%
COc1ccc(N(CC(=O)Nc2ccc(Cl)cc2)S(=O)(=O)c2c(C)n[nH]c2C)cc1,.,?,.,-17.9%,-15.4%
O=c1oc2ccccc2cc1-c1cn2cc(Cc3ccc(Cl)cc3)sc2n1,?,-7.9,-22.8%[46.1 µM],.,58.0%
CCOC(=O)c1sc2ncn(CC(=O)Nc3ccc(C)cc3C)c(=O)c2c1C,-20.2%[46.1 µM],-0.9,20.2%[46.1 µM],.,-18.5%
CN(C(=O)c1ccccc1Br)C1CCS(=O)(=O)C1 (stereo not drawn),-1.8%,-25.2,-13.0%[46.1 µM],16.5%,-4.2%
Cc1ccc(CNC(=O)C2CCCN(S(=O)(=O)c3cccc4nsnc34)C2)cc1 (stereo not drawn),2.2%[46.1 µM],1.9,16.3%[46.1 µM],.,-7.7%
SMILES,LASV entry inh,HCMV antiviral,Marburg entry inh,HCV inhibitor,FMDV antiviral
O=C(CN1CCN(S(=O)(=O)c2ccc(F)cc2)CC1)Nc1ccc(Cl)c(C(F)(F)F)c1,11.2µM*,-39.1,?,?,28.2µM*
CC(C)CCN1C(=O)N(c2ccccc2)C(=O)C1CC(=O)Nc1ccc(Cl)cc1 (stereo not drawn),-15.0%[46.1 µM],-27.2,.,.,27.9%
COC(=O)c1ccccc1C(=O)N(Cc1cccnc1)CC1CCCN(C2CCCCC2)C1 (stereo not drawn),.,-26.1,.,11.3%,2.1%
CCOC(=O)C1=C(O)c2ccccc2C(=O)/C1=C\c1ccc(CC)cc1,?,.,2.06µM*,?,?
COc1cccc(C(c2c(NC(=O)c3ccccc3)sc(C)c2C)N2CCN(C)CC2)c1 (stereo not drawn),?,-35.8,20µM*,3.6%,-23.5%
CCCCCc1c(-c2ccc(Cl)cc2)ncn1CCc1ccccc1OC,.,-75.2*,.,.,-1.2%

# Screens (PubChem)
